Experimental data reported in the supplement of paper PMC3545927.
Some of the results follow. The hit rate among all sequences tested is not known here.

Target: furin, P09958
Experiment: furin cleavage Z-score vs untreated control; higher = more cleavage, active = 3.5 or more, inactive = 1 or less, 8 variable residues between constant flanks
How it was run: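 Purified furin cleaved 8-mer peptides that were fused to a cDNA oligonucleotide and held on magnetic beads by their N-terminus. Each 0.01 ml reaction used a 1:10 enzyme:substrate ratio in 50 mM HEPES pH 7.5 with CaCl2 and NaCl and ran 7.5, 15 or 30 min. Released DNA was adapter-tagged by PCR and sequenced, and read counts gave abundance. The cleavage Z-score came from log counts against furin-free reactions, lowess-adjusted and scaled by median absolute deviation.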

Chain of furin, P09958 (P09958 whole entry): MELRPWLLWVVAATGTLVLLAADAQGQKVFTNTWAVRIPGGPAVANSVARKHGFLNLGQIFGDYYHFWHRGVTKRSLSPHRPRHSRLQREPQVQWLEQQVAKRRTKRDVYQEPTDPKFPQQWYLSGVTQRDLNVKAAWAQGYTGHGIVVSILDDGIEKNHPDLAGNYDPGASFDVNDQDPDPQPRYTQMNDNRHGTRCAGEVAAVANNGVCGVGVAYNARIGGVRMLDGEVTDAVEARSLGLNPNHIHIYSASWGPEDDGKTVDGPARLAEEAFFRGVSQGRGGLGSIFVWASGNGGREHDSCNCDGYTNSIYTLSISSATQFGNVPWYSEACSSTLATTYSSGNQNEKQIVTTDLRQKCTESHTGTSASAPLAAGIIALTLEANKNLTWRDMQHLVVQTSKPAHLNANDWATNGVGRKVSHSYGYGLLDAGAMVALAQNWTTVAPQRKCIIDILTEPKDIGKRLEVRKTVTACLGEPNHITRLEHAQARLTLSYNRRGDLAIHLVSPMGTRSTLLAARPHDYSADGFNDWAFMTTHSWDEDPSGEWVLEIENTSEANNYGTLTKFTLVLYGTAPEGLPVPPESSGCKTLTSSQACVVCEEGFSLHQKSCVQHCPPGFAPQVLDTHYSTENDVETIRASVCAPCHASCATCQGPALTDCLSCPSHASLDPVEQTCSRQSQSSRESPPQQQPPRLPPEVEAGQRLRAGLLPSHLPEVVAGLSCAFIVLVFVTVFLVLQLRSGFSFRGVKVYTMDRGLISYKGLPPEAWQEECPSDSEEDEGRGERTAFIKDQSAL

Sequence | furin cleavage Z-score (7.5 min) | furin cleavage Z-score (15 min) | furin cleavage Z-score (30 min)
CALLCPAGHAAGNASASA [HC745] | 0.399 (inactive) | 0.942 (inactive) | -0.0279 (inactive)
CAYIEQGMMLAGNASASA [HC1019] | -1.18 (inactive) | -0.261 (inactive) | -0.872 (inactive)
CATTPCSTSWAGNASASA [HC1898] | 0.261 (inactive) | 0.66 (inactive) | -0.516 (inactive)
CAVVVCSMSYAGNASASA [HC2030] | 0.0385 (inactive) | -1.4 (inactive) | 0.392 (inactive)
CAMEECHQHLAGNASASA [HC29] | 0.383 (inactive) | 1.55 | 2.41
CAMTTDNLKCAGNASASA [HC1213] | -0.575 (inactive) | -0.0624 (inactive) | 0.0584 (inactive)
CARRRRAVPVAGNASASA [FS-2596] | 0.0891 (inactive) | 0.235 (inactive) | 1.42
CARRRRFVPVAGNASASA [FS-2786] | 2.12 | 4.63 (active) | 5.2 (active)
CASVDRWRRTAGNASASA [FS-95] | 3.08 | 4.75 (active) | 4.05 (active)
CADWLRQRRTAGNASASA [FS-1317] | -0.575 (inactive) | 1.58 | 1.74
CACSHRERRDAGNASASA [FS-584] | 6.92 (active) | 7.04 (active) | 8.38 (active)
CARRRRERRTAGNASASA [FS-375] | 10.4 (active) | 11 (active) | 9 (active)
CARRRRFPFVAGNASASA [FS-1784] | 0.483 (inactive) | 0.473 (inactive) | 1.3
CASSDLYLVTAGNASASA [HC724] | -0.584 (inactive) | -0.169 (inactive) | -0.884 (inactive)
CAGAPTYSWGAGNASASA [HC422] | -0.832 (inactive) | -0.574 (inactive) | -0.69 (inactive)
CAWTPCSAHLAGNASASA [HC2468] | -0.238 (inactive) | 0.336 (inactive) | -1.23 (inactive)
CAMEECSSHLAGNASASA [HC1737] | -0.244 (inactive) | 0.0684 (inactive) | 0.567 (inactive)
CASTCCSAHLAGNASASA [HC2520] | -0.141 (inactive) | 0.556 (inactive) | -0.184 (inactive)
CARRRRNVHDAGNASASA [FS-2375] | 4.94 (active) | 5.47 (active) | 4.66 (active)
CARRRRLLQQAGNASASA [FS-3167] | -0.397 (inactive) | -0.514 (inactive) | -0.168 (inactive)
CARRRREYWQAGNASASA [FS-2077] | 1.57 | 2.17 | 5.41 (active)
CARRRREAPKAGNASASA [FS-2452] | 10.9 (active) | 12.3 (active) | 8.72 (active)
CARRRRFSRTAGNASASA [FS-1482] | 12.1 (active) | 11.9 (active) | 9.62 (active)
CARACRLVHDAGNASASA [FS-2127] | -0.975 (inactive) | -0.538 (inactive) | -0.874 (inactive)
CAVYEAADAIAGNASASA [HC267] | -0.0143 (inactive) | -0.395 (inactive) | -0.118 (inactive)
CATPMGFSYDAGNASASA [HC1477] | -1.01 (inactive) | -0.454 (inactive) | -1.57 (inactive)
CARRRRFERAAGNASASA [FS-1566] | 10.7 (active) | 10.7 (active) | 8.07 (active)
CARRRREGGAAGNASASA [FS-2373] | -0.0204 (inactive) | 0.649 (inactive) | 0.0983 (inactive)
